Test results published in ChEMBL document CHEMBL2218924, “A broad activity screen in support of a chemogenomic map for kinase signalling research and drug discovery” (Biochem J, 2013).

Legend:
[1] = target: T1, Ephrin type-A receptor 3 (Homo sapiens) (UniProt P29320); conditions: at 10 µM
T1 sequence (whole entry): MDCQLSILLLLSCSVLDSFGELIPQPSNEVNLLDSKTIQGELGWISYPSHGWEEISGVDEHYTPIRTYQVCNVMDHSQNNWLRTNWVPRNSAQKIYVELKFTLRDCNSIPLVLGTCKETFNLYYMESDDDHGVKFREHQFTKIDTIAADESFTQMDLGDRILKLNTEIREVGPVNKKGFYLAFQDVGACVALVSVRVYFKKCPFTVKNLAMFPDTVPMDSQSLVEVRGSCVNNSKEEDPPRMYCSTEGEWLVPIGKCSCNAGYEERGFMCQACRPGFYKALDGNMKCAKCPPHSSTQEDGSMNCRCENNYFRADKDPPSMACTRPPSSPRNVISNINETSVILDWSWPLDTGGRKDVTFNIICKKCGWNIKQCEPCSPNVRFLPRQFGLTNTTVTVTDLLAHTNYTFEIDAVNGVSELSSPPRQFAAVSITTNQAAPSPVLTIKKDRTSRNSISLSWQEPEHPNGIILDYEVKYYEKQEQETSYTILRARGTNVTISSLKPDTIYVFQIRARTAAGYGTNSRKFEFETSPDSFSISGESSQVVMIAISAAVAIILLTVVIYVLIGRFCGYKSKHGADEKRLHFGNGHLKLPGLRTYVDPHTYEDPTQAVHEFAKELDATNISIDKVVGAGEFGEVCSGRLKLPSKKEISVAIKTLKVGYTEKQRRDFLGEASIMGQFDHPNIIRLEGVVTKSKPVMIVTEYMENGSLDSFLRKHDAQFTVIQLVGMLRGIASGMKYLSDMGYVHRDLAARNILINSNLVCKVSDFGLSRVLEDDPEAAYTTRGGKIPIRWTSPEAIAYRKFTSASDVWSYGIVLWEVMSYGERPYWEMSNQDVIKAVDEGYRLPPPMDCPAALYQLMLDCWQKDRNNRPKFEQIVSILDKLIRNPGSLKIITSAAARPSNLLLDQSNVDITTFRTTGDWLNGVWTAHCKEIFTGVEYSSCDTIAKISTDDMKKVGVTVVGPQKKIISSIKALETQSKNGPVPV

[2] = target: Ephrin type-A receptor 5 (Homo sapiens) (UniProt P54756); conditions: at 10 µM
[3] = target: Ephrin type-A receptor 7 (Homo sapiens) (UniProt Q15375); conditions: at 1 µM
[4] = target: Ephrin type-A receptor 7 (Homo sapiens) (UniProt Q15375); conditions: at 10 µM
[5] = target: T2, Ephrin type-A receptor 8 (Homo sapiens) (UniProt P29322); conditions: at 1 µM
T2 sequence (whole entry): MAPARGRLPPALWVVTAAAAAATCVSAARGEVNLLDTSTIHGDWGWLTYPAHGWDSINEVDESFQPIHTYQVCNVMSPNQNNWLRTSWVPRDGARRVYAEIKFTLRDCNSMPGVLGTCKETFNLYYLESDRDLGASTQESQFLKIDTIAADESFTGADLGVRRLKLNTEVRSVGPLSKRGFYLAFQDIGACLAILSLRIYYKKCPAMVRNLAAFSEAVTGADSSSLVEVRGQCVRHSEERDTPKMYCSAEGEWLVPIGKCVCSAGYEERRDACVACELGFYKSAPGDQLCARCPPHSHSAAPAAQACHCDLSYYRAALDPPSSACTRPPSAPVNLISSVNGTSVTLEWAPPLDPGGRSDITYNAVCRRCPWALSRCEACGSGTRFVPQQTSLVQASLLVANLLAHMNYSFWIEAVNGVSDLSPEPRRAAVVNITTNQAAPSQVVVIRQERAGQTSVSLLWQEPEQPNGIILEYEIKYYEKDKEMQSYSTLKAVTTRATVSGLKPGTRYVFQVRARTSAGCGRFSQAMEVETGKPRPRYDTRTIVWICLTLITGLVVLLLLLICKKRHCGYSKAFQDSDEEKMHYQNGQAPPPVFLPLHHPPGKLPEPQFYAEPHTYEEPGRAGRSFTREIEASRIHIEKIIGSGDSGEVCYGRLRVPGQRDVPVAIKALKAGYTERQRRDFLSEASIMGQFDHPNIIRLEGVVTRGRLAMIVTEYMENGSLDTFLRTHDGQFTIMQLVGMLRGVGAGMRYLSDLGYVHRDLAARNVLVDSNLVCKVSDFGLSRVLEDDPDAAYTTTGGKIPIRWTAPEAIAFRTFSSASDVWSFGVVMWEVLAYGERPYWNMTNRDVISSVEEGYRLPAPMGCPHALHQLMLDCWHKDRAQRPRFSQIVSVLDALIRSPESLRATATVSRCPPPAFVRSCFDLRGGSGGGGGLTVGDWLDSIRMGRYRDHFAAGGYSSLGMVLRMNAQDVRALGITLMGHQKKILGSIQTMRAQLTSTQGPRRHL

[6] = target: T2, Ephrin type-A receptor 8 (Homo sapiens); conditions: at 10 µM
[7] = target: T3, Ephrin type-B receptor 1 (Homo sapiens) (UniProt P54762); conditions: at 1 µM
T3 sequence (whole entry): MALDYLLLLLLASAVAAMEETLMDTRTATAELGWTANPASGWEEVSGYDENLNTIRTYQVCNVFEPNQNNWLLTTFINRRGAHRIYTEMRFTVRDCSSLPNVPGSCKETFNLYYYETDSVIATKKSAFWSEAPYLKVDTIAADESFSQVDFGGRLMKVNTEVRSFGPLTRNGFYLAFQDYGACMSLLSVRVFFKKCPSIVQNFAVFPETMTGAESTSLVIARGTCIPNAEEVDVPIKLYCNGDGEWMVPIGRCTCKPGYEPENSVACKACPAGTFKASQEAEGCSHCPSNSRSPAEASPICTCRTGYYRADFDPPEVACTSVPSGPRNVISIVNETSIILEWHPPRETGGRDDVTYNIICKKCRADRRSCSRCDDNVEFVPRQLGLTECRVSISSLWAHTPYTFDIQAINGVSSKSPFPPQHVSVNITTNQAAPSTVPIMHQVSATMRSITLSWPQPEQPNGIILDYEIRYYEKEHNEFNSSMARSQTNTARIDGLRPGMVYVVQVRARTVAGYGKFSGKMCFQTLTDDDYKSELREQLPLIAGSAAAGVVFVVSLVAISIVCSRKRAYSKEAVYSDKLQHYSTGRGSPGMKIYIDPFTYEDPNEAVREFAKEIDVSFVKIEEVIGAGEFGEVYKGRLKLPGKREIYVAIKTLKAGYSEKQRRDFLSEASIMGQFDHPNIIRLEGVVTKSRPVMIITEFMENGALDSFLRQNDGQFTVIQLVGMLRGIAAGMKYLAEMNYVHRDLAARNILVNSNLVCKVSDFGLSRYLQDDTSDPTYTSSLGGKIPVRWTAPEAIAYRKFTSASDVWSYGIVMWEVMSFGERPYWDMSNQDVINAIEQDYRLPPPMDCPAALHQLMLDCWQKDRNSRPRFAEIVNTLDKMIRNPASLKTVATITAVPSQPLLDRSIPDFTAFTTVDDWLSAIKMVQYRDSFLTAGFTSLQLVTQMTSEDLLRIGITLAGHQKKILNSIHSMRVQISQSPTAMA

[8] = target: T3, Ephrin type-B receptor 1 (Homo sapiens); conditions: at 10 µM
[9] = target: T4, Ephrin type-B receptor 2 (Homo sapiens) (UniProt P29323); conditions: at 1 µM
T4 sequence (whole entry): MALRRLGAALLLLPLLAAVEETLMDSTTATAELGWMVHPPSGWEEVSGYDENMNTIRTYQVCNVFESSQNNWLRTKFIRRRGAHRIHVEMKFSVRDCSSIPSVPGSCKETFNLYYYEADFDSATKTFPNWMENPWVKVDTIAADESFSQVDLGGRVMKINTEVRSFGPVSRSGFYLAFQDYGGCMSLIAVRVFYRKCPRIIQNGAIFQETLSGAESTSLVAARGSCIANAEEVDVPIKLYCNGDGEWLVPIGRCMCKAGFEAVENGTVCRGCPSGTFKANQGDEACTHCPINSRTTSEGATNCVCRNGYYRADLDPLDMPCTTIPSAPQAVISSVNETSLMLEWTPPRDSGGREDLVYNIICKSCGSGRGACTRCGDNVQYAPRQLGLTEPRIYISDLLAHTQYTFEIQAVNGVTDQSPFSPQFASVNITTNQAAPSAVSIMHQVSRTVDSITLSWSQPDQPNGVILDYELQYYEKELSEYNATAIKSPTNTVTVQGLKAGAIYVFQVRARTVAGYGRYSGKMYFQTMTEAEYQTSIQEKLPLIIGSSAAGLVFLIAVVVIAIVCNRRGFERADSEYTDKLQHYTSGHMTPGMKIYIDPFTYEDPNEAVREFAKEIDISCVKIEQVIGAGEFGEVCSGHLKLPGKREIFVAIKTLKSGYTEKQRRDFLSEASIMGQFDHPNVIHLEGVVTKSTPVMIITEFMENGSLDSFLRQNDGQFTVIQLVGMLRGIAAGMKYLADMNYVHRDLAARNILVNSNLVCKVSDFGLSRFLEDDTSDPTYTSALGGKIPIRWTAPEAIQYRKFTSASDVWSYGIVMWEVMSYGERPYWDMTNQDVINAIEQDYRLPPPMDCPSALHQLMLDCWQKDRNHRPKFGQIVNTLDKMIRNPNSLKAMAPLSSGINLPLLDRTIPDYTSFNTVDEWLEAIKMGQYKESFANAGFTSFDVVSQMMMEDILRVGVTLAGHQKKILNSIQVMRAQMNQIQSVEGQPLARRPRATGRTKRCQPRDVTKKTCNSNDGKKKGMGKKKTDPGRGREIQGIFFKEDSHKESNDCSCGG

[10] = target: T5, Ephrin type-B receptor 4 (Homo sapiens) (UniProt P54760); conditions: at 1 µM
T5 sequence (whole entry): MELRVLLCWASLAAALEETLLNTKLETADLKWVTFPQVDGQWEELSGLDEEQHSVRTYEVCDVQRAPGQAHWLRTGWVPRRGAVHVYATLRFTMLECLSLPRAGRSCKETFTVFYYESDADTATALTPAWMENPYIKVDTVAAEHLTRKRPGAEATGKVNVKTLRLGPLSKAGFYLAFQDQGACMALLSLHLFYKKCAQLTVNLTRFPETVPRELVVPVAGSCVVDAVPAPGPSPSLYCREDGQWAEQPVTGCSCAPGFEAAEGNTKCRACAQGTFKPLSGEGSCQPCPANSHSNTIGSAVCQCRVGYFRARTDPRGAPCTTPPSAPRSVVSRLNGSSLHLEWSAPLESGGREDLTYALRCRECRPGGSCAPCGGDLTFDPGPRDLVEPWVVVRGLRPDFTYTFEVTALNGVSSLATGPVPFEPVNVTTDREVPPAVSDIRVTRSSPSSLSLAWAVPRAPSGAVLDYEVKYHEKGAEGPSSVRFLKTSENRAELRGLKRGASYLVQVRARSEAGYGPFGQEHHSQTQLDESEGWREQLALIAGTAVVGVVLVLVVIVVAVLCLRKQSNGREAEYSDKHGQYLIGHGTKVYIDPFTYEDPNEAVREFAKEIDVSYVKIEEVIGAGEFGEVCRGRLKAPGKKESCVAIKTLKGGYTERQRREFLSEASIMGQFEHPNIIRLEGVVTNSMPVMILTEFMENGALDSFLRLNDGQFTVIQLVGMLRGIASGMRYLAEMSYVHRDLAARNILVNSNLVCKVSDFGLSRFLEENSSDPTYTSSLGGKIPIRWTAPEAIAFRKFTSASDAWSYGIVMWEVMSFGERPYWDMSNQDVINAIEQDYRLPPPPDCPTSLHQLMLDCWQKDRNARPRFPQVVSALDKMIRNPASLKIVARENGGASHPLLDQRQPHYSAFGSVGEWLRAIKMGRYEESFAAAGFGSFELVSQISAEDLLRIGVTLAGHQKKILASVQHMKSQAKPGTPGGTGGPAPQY

[11] = target: Receptor tyrosine-protein kinase erbB-4 (Homo sapiens) (UniProt Q15303); conditions: at 1 µM
[12] = target: Receptor tyrosine-protein kinase erbB-4 (Homo sapiens) (UniProt Q15303); conditions: at 10 µM
[13] = target: Focal adhesion kinase 1 (Homo sapiens) (UniProt Q05397); conditions: at 1 µM
[14] = target: Ephrin type-A receptor 5 (Homo sapiens) (UniProt P54756); conditions: at 1 µM
[15] = target: T6, Ephrin type-B receptor 3 (Homo sapiens) (UniProt P54753); conditions: at 10 µM
T6 sequence (whole entry): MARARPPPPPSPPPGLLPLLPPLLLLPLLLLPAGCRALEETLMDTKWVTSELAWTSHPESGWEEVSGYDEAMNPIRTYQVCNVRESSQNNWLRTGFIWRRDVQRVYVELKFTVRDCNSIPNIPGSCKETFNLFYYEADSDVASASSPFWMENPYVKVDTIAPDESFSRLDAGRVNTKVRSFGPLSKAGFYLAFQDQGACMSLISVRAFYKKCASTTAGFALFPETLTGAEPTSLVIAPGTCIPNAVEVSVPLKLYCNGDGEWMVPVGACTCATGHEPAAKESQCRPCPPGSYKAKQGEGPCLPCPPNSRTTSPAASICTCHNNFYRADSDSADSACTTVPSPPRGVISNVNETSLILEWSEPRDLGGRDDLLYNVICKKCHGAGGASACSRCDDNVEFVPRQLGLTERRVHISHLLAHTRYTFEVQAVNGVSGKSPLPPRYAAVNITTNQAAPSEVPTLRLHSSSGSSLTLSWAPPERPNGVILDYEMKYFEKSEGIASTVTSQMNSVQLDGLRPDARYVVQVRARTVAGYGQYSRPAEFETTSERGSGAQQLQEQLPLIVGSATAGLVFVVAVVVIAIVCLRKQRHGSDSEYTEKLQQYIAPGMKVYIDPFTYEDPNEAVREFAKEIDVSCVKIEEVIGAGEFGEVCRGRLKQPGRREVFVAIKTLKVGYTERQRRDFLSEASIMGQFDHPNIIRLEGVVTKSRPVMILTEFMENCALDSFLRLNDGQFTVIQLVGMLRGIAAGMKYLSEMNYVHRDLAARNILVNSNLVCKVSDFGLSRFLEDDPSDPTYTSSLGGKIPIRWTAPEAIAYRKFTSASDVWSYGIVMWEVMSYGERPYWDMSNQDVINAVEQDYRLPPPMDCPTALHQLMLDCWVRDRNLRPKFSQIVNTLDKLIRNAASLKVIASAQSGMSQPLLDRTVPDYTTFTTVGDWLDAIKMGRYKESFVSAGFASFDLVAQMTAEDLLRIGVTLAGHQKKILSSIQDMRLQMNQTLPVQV

[16] = target: T5, Ephrin type-B receptor 4 (Homo sapiens); conditions: at 10 µM

Chain of Ephrin type-A receptor 7 (Homo sapiens) (Q15375 28-998 limits assumed): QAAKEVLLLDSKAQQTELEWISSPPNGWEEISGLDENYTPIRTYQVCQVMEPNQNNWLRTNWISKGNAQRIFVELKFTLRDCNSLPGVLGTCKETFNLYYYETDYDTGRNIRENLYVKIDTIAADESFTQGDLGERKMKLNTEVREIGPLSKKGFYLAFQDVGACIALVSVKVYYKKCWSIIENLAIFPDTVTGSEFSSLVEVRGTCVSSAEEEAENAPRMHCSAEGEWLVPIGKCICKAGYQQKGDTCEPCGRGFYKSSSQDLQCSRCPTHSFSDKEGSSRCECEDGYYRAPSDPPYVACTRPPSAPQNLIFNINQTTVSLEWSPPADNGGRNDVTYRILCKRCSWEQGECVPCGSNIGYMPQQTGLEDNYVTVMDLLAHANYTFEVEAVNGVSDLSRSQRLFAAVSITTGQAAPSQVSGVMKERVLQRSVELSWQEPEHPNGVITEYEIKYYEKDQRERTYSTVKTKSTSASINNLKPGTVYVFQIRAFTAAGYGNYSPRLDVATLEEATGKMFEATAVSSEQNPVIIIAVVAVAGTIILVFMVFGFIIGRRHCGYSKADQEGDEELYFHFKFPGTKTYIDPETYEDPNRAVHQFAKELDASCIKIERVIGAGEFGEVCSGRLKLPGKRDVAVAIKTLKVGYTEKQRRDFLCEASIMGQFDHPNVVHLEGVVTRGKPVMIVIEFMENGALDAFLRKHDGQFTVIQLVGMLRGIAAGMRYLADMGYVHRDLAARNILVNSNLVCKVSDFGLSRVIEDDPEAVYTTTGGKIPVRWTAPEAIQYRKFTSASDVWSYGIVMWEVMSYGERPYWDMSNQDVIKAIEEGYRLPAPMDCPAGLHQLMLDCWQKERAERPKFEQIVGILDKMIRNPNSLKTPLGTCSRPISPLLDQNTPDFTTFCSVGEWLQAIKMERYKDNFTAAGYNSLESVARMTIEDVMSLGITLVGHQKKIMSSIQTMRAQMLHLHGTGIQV
Chain of Receptor tyrosine-protein kinase erbB-4 (Homo sapiens) (Q15303 whole entry): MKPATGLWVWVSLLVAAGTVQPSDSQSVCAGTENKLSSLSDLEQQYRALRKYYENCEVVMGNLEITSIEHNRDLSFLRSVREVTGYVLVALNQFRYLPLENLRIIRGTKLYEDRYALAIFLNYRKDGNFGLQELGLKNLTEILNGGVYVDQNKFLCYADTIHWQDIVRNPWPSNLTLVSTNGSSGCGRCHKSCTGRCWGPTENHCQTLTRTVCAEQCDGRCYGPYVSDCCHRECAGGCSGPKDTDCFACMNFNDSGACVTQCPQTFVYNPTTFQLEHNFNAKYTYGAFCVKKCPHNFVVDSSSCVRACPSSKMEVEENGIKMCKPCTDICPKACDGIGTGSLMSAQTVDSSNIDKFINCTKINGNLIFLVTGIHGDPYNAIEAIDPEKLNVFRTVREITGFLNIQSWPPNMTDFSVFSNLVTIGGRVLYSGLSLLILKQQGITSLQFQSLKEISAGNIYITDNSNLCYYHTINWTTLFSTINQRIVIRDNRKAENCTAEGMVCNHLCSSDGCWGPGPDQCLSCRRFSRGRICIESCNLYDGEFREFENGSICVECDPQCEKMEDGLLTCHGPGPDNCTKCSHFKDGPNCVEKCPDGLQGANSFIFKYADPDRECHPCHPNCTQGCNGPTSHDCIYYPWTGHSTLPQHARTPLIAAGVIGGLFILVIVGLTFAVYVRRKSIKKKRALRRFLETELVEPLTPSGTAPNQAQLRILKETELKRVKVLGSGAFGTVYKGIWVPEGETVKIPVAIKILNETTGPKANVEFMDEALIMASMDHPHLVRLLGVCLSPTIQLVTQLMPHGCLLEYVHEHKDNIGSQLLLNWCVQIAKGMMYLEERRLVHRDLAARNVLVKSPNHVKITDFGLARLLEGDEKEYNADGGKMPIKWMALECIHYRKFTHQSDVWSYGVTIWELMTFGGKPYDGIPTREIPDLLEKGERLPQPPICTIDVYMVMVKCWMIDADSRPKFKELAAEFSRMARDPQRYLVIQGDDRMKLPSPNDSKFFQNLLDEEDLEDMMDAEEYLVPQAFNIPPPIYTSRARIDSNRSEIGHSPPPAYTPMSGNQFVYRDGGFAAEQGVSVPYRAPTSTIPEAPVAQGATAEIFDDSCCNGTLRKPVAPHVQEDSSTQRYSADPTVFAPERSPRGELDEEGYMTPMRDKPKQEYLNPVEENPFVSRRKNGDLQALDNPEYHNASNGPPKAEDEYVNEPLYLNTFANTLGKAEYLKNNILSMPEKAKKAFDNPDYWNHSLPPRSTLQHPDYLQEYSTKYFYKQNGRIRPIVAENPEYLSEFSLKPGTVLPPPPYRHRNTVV
Chain of Ephrin type-A receptor 5 (Homo sapiens) (P54756 whole entry): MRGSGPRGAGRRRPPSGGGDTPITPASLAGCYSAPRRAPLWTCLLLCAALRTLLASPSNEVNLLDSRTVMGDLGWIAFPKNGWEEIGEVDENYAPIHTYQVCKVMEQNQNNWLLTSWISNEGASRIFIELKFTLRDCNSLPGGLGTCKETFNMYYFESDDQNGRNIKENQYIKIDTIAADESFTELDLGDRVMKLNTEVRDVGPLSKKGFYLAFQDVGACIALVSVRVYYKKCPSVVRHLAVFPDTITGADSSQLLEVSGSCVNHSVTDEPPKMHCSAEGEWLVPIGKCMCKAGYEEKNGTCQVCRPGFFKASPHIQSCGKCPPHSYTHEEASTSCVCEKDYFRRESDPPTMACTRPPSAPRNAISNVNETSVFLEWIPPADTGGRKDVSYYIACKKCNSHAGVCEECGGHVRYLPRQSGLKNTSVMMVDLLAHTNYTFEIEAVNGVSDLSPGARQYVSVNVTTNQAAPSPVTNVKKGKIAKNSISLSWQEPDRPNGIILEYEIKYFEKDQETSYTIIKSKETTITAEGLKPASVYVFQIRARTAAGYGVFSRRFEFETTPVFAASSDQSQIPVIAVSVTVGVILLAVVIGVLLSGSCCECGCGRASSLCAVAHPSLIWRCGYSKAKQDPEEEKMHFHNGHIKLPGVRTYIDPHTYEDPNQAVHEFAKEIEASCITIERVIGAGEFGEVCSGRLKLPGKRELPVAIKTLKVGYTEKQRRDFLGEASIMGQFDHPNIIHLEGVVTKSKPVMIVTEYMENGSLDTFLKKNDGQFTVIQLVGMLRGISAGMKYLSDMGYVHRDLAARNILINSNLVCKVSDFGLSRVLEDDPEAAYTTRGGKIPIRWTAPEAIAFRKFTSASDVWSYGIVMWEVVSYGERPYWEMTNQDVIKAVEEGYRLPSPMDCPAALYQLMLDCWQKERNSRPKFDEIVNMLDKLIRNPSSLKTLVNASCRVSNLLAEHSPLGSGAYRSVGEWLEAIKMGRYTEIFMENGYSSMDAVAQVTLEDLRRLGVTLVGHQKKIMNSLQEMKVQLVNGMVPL
Chain of Focal adhesion kinase 1 (Homo sapiens) (Q05397 2-1052 limits assumed): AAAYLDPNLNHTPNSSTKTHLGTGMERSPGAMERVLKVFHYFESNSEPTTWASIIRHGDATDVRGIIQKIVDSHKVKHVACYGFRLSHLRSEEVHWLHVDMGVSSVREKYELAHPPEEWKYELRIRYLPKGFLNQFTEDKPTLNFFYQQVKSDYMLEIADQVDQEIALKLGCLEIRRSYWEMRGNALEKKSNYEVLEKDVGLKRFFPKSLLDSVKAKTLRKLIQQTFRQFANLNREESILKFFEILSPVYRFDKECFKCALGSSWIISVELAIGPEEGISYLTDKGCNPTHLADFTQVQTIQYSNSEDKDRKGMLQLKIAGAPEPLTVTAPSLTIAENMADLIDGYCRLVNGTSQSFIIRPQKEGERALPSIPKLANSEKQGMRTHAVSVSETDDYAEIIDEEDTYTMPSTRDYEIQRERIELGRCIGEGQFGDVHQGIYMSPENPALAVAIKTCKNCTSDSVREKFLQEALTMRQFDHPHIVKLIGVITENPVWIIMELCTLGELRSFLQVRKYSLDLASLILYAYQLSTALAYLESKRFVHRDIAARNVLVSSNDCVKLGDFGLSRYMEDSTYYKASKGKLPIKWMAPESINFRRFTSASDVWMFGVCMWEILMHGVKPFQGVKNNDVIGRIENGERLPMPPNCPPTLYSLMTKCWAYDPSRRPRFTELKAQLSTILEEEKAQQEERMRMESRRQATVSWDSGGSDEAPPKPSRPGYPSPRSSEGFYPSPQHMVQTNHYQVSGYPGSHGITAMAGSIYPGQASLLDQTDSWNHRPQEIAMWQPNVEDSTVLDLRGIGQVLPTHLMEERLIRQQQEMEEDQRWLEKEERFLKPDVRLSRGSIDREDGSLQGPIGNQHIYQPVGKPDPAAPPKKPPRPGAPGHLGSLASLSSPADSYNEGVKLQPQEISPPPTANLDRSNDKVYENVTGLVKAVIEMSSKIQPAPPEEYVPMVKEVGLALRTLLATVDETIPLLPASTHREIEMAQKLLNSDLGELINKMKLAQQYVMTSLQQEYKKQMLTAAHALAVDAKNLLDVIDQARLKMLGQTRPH

Compound | residual activity [1] | residual activity [2] | residual activity [3] | residual activity [4] | residual activity [5] | residual activity [6] | residual activity [7] | residual activity [8] | residual activity [9] | residual activity [10] | residual activity [11] | residual activity [12] | residual activity [13] | residual activity [14] | residual activity [15] | residual activity [16]
O=c1cc(N2CCNCC2)oc2c(-c3ccccc3)cccc12 | 77% | 103% | 98% | 88% | 102% | 100% | 100% | 105% | 103% | 97% | 95% | 73% | 105% |  |  | 
COc1cc2nccc(Oc3ccc(NC(=S)NC(=O)c4ccccc4C)cc3)c2cc1OC | 67% | 53% | 90% | 56% | 75% | 49% | 86% | 70% |  |  | 85% | 67% |  | 91% | 129% | 
COc1ccc(-c2cnc3c(-c4ccsc4)cnn3c2)cc1 | 87% |  | 95% | 95% | 98% | 99% |  |  |  | 123% |  |  | 141% | 95% |  | 122%
